Hits are enriched below; roughly 2.4% of the tested compounds scored in any of these assays.
ClpP mod: qHTS Assay for Activators of ClpP. AID 651965, 2013. ATP-dependent Clp protease proteolytic subunit (Bacillus subtilis (strain 168)), P80244. Potency, µM (highest dose often 57.5 µM), inactives show at the highest dose activity change, negative = active. hit rate 1.9% among 340,000. purified B. subtilis ClpP, FRET peptide cleavage, 20 min; active = well fitted falling curve with a large enough effect; inconclusive = small, poorly fitted or top-dose-only effect; inactive = no such curve, though single readings can be large or run the other way; also: the source files actives as falling curves though it sought activators and does not explain the sign; nearly all actives have a fitted effect of over 65% in size
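Buffer: 100 mM Tris/HCl pH8, 100 mM KCl, 0.05% low protease BSA, 2.5% glycerol, 0.01% Tween-20. ClpP 10 microg/mL final; 20 min RT; delta FRET normalized to ADEP and DMSO controls.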
Rango dissoc inh: inhibition of RanGTP-driven Rango-importin beta dissociation | O95149+P62826 | Biochemical FRET Rango-importin beta, RanGTP-induced dissociation | Potency, µM (series often up to 46.1 µM), without a hit: at the highest dose activity change, negative = inhibition | hit rate 0.071% among 340,000 | AID 540253; calls by dose curve; also: % of control where 0% means no effect; nearly all actives have a fitted effect of over 45% in size
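Recombinant Rango FRET biosensor (EYFP–snurportin 1 IBB–cerulean CFP10) at 0.1 uM premixed with 0.25 uM importin beta in PBS, 1 mM DTT, 0.02% Tween-20, 0.1% BSA. Compound added 5 min; RanGTP-RCC1 (0.6 uM Ran, 2 mM GTP, 0.2 uM RCC1) then triggers release, read at 45 min.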
PTAP TSG101 blk: blocks PTAP/TSG101 interaction to inhibit HIV-1 budding | Fluorescence polarization, FITC-PTAP peptide / Tsg101 binding | Potency, µM (highest dose often 115 µM), for the others: at the top dose activity change, negative = inhibition, most hits filed as inhibitors | Q99816 | AID 493005 | 340,000 tested, under 10 active; active = well fitted inhibition curve with a large enough effect in the main read-out, with a control signal flat, not every such curve was filed as active; inconclusive = small, poorly fitted or top-dose-only effect, or effect the other way, or a change in a side signal; inactive = no such curve, though single readings can be large or run the other way; also: % of control where 0% means no effect
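Fluorescence polarization binding of Tsg101 binding domain (10 uM final) to FITC-labeled PTAP peptide (50 nM final) in HEPES pH 7.5 buffer with NaCl, Tween 20, EDTA, TCEP. Compounds added before peptide; binding 20 min at RT.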
Rango complex inh: prevents formation of the Rango-importin beta complex; Rango CFP/YFP FRET sensor + importin beta, 45 min; Potency, µM (highest dose often 92.2 µM), for inactives: at the highest dose inhibition of complex formation; hit rate 0.031% among 340,000; Q14974; calls by dose curve;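 also: 0% = DMSO wells and 100% = buffer wells lacking importin beta; nearly all actives have a fitted effect of over 15% in size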
Target sequence (Q14974 whole entry, looked up): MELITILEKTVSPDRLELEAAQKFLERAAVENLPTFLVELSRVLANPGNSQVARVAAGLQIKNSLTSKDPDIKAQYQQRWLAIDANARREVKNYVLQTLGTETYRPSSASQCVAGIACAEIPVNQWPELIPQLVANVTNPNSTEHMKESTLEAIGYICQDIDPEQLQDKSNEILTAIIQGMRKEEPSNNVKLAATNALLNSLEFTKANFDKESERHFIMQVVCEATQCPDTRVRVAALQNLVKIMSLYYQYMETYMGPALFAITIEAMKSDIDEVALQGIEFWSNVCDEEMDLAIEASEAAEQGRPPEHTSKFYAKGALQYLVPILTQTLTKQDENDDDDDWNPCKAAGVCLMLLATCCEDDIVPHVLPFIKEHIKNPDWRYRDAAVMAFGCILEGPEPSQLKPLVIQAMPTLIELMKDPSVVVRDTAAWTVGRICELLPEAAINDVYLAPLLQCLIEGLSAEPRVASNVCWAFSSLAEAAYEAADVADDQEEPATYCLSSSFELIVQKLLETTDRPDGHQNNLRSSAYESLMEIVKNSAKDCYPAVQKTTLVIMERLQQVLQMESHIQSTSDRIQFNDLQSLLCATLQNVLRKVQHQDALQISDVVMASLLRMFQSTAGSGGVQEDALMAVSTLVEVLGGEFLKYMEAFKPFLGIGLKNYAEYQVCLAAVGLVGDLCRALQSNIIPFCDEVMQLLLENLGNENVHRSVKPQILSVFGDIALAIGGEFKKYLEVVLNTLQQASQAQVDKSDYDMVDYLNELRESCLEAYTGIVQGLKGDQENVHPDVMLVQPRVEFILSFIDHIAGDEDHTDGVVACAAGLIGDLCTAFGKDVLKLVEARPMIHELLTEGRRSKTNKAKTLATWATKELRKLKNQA
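FRET biosensor Rango (snurportin 1 IBB between N-terminal EYFP and C-terminal Cerulean), 50 nM in PBS/1 mM DTT/0.02% Tween-20/0.1% BSA, preincubated 5 min RT with compound; 0.125 microM importin beta added, 45 min RT, CFP/YFP FRET ratio read.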
TDP1 inh: TDP1 (human) enzyme inhibition; recombinant TDP1, AlphaScreen DNA substrate cleavage; hit rate 0.28% among 350,000; Potency, µM (series often up to 130 µM), inactives show top-dose activity change, negative = inhibition, hits mostly inhibitors; Q9NUW8; also: % is scaled to controls: 0 for no effect and ±100 for the full control effect; nearly all actives have a fitted effect of over 40% in size
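Here, a 5' biotin and 3' phosphotyrosine-FITC DNA oligonucleotide reports Tdp1 activity: intact substrate bridges AlphaScreen beads, while cleavage leaves a 3' phosphate and drops signal. All incubations at room temperature.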
12-LOX inh: inhibitors of human 12S-lipoxygenase ALOX12; Potency, µM (top dose mostly 108 µM), inactives show at the top dose activity change, negative = inhibition, hits mostly inhibitors; P18054; hit rate 1.1% among 580,000; purified 12hLO, xylenol orange hydroperoxide absorbance; also: % is scaled to controls: 0 for no effect and ±100 for the full control effect
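Purified human 12hLO at 150 nM in 25 mM Hepes, 0.01% Triton X-100, pH 7.0, preincubated 15 min at room temperature with compound. Reaction started with 40 uM arachidonic acid, 30 min at room temperature. Hydroperoxide measured by Fe-xylenol orange, 573/405 nm absorbance ratio.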
* marks the source's active call; other numbers are inactive results; ? = inconclusive; · = no result shown; [ ] = another dose, or the depositor's remark. Unless noted, calls follow the shape of the dose curve; as a rule, active = well fitted curve in the direction sought with a large enough effect; inconclusive = small, poorly fitted or top-dose-only effect, or another doubt; inactive = no such curve, though single readings can be large; an effect the other way counts as inactive or inconclusive. Potency is read from the fitted curve at half-maximal effect.

SMILES | ClpP mod | Rango dissoc inh | PTAP TSG101 blk | Rango complex inh | TDP1 inh | 12-LOX inh
N#Cc1ccc(-c2nc(C3CC(=O)N(c4ccc(F)cc4)C3)no2)cc1 (stereo unspecified) | · | · | · | · | · | 10µM*
CC1=C/C(=N\Nc2nncc3ccccc23)CC1 | · | · | · | · | · | 50µM*
CCOC(=O)Nc1cc2c(C)cc(=O)oc2cc1C | 16µM* | -3% | -3% | -3% | 0% | 12%
Cc1ccc(C)c(N=Cc2cc3c(cc2[N+](=O)[O-])OCO3)c1 | · | -12% | -5% | 0% | 5% | ?
S=c1[nH]nc(-c2ccco2)n1-c1ccc(Cl)cc1 | · | 11% | -4% | -1% | -4% | 40µM*
O=C(Cc1ccc(Cl)cc1)Nc1ccc(-c2nnc(-c3ccco3)o2)cc1 | 32µM* | 8% | -4% | 0% | 1% | 31%
Brc1ccc2nc(-c3ccco3)c(Cc3ccccc3)n2c1 | -5% | · | · | · | · | 14µM*
Nc1nc(N)c2cc(CNc3ccc(Cl)c(Cl)c3)ccc2n1 | -1% | · | · | · | · | 5.6µM*
CC(C)(C)c1cc(CN(CCO)CCO)cc(C(C)(C)C)c1O | -2% | 3% | -6% | 1% | 4% | 16µM*
O=C1OCC2(CCN(Cc3c[nH]c4ccccc34)C2)N1Cc1ccccc1 (stereo unspecified) | · | · | · | · | · | 50µM*
CC(C)NC(=O)c1cnc2sc(N3CCCCCC3)nn2c1=O | 16µM* | · | · | · | 1% | ?
O=[N+]([O-])c1ccc2[nH]ccc2c1 | 0% | · | · | · | · | -4%
Cc1ccc2nc(-c3ccccc3)cn2c1 | 14µM* | -7% | -4% | -2% | 5% | ?
COc1cc(OC)c(-c2oc3ccccc3c(=O)c2O)c(OC)c1 | 28µM* | ? | -1% | ? | · | -16%
O=C(Cn1c(-c2cccs2)cc2cc(F)ccc21)N1CCCCC1 | ? | · | · | · | 5% | 0%
O=C(CC1C(=O)NCCN1C(=O)c1ccc(Cl)cc1)Nc1ccc(F)cc1 (stereo unspecified) | 32µM* | -3% | 0% | 0% | 3% | ?
COc1ccc(N2CCN(Cc3cc(=O)c(OCC(=O)Nc4ccccc4)co3)CC2)cc1 | -7% | 0% | 0% | 3% | -10% | -1%
Cc1cc(C)cc(C(=O)Nc2ccc(-c3nc4ccccc4s3)cc2C)c1 | · | · | · | · | · | 5%
Cc1ccc(S(=O)(=O)N2CCCCC2)cc1C(=O)N1CCN(c2ccccn2)CC1 | 28µM* | 12% | -1% | -4% | 1% | -6%
CCCC(C)NC(=O)c1c(C)c(-c2cccc(Cl)c2)nc2ccccc12 (stereo unspecified) | · | · | · | · | · | -3%
COc1ccc(C(=O)N2CCC3(CC2)NC(=O)N(c2ccc(F)cc2)N3)cc1F | · | · | · | · | · | 2µM*
Cc1cccc(C)c1-n1cccc1/C=C1\SC(=S)N(c2cccc(C(=O)O)c2)C1=O | · | -8% | 2% | -7% | -3% | 45µM*
COc1cc2cc(CN(Cc3cccnc3)C(=O)NCc3ccccc3)c(=O)[nH]c2cc1OC | 25µM* | -14% | -1% | -1% | -4% | -12%
O=S1OCCSc2sc(=S)sc2SCCO1 | · | · | · | · | · | 28µM*
COc1ccc(-c2noc(-c3cccn3CC(=O)N3CCN(c4ccccc4F)CC3)n2)cc1F | · | · | · | · | · | 43%
SMILES | ClpP mod | Rango dissoc inh | PTAP TSG101 blk | Rango complex inh | TDP1 inh | 12-LOX inh
CC(C)CNC(=O)NC(=O)CSc1nnc(COc2ccccc2Cl)o1 | · | · | · | · | · | 79%
Nc1ncnc2c1c(-c1cnc3[nH]ccc3c1)nn2C1CCCC1 | · | · | · | · | · | -15%[57.4 µM]
COc1cc(CNCc2cccc3ccccc23)cc(OC)c1 | 2% | 9% | -1% | ? | 7% | 0.71µM*
Cc1nn(-c2ccccc2)c(C)c1/C=N/NC(=O)c1cc(-c2cccs2)[nH]n1 | -5% | 0% | -4% | 1% | 6% | 3%
COc1ccc(-c2nnc(Cn3nc(C)c(S(=O)(=O)N4CCc5ccccc54)c3C)o2)cc1 | · | · | · | · | · | 42%
Cc1ccc(NC(=O)CCNc2cnc3cnccn23)cc1F | · | · | · | · | · | 50µM*
CCc1ccc(NS(=O)(=O)c2ccc3c(c2)c(=O)n(CC(=O)N2CCCCCC2)c(=O)n3C)cc1 | · | · | · | · | · | -1%
COc1cccc(N2CC(C(=O)N3CCC4(CC3)CC(=O)c3ccccc3O4)CC2=O)c1 (stereo unspecified) | 28µM* | 3% | 1% | -2% | -1% | 11%
COc1ccc(CC(=O)Nc2ccc3c(c2)CN(Cc2ccc(OC)cc2OC)C(=O)C(C)O3)cc1 (stereo unspecified) | · | · | · | · | · | 11%
CN1CC=C2C(C#N)=C(N)C(C#N)(C#N)[C@H](c3ccoc3)[C@H]2C1 | 32µM* | ? | ? | ? | · | ·
CC(C)c1noc(-c2cccn3c(CNC(=O)c4ccc(Cl)cc4)nnc23)n1 | · | · | · | · | · | -3%
O=c1oc2ccc3ccccc3c2c2c1SC(C(F)(F)F)C2 (stereo unspecified) | 35µM* | -18% | 1% | 0% | 2% | ·
Cn1c(=O)c(-c2cc(=O)[nH][nH]2)c(O)c2ccccc21 | · | 4% | 0% | 0% | -9% | -2%
CS(=O)(=O)N1CCN(C(=O)c2cc(-c3ccccc3)nc3ccccc23)CC1 | -11% | -10% | -8% | -5% | -2% | -19%
COc1ccccc1Oc1coc2c(CN3CCN(C)CC3)c(O)ccc2c1=O | 25µM* | -5% | -11% | -4% | 2% | 20%
CC1C2(C)OC(=N)C(C#N)(C(C)O2)C1(C#N)C#N (stereo unspecified) | · | ? | -1% | ? | 7% | ·
CCOC(=O)c1c(NC(=O)C[n+]2ccc(Cc3ccccc3)cc2)sc(C)c1C | · | 12% | -1% | 8% | 8% | 45µM*
S=C(Nc1ccc(Oc2ccccc2)cc1)NC1CCCCCC1 | 2% | 5% | -3% | -2% | 1% | 28µM*
CCNC(=O)N1CCC(c2noc(-c3cnccn3)n2)C1 (stereo unspecified) | · | · | · | · | · | -14%
Cc1cc(Cl)ccc1N=c1ssnc1Cl | 1% | -11% | -4% | 0% | 3% | ?
CN(CCNC(=O)c1c[nH]c2c1ccc1ccccc12)CCNC(=O)c1c[nH]c2c1ccc1ccccc12 | 28µM* | -8% | 0% | -6% | · | ?
Cc1cccn2c(/C=N/OCc3cccc(F)c3)c(-c3ccc(Cl)cc3)nc12 | 22µM* | -4% | -3% | -4% | 4% | 0%
Cn1ncc(N2CCOC(CCNc3ccc(C#N)cn3)C2)cc1=O (stereo unspecified) | · | · | · | · | · | 64%
O=C(NC[C@H]1O[C@H](Cc2cc(COc3ccccc3)on2)CC[C@@H]1O)c1ccccc1 | · | · | · | · | · | 37%[176 µM]
O=C(Cn1c(-c2cccs2)cc2cc(Cl)ccc21)N1CCN(c2ccccc2)CC1 | 25µM* | · | · | · | 2% | -29%

From PubChem BioAssay
